Among all 290,000 compounds or so, about 3,000 (1%) were called active. The entries come from a sample that favours actives as a whole. Unmarked numbers belong to inactive results. Cut-off read from the data, not from the text of the source: active = inhibition mostly above about 36% (no sharp cut-off); inactive = mostly below about 34%.

The nature of this assay: NOD1 signaling inhibitors, primary screen, cell-based, luminescence, uHTS (AID 1578).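 Note: HEK-293T reporter cells stimulated with the NOD1 agonist gamma-tri-DAP.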 The conditions noted are these: NOD1-driven NF-kB luciferase reporter cells, at 4 µM, active compounds read high. On the technique in general: Reporter assays use an easily measured gene product as a stand-in for the process of interest.
A word on the inhibition: it is the relative decrease from the control value, in per cent. Turning to `COc1ccc(NC(=S)NC(NC(C)=O)C(Cl)(Cl)Cl)c([N+](=O)[O-])c1` (configuration not stated), the inhibition is -5.3%. The value for `CC(=O)c1c(C)[nH]c(C(=O)Nc2ccc(C)c(S(=O)(=O)N(C)C)c2)c1C` was -63.3%; that for `COC(=O)c1sc(=S)n(Cc2ccccc2)c1C` was 5%; that for `C=C(C)CN(CC)c1nc(N)c2c(N)nc3c(c2c1C#N)CC(=O)N3C12CC3CC(CC(C3)C1)C2` was -11.3%. The figure for `O=C(COc1ccccc1)OC(C(=O)c1ccccc1)c1ccccc1` (configuration not stated) is -26.7%; for `Cn1c(-c2ccc(F)cc2)cnc1SCC(=O)N1CCCCC1` it is -31.8%; for `Cc1cc(N2CCN(C)CC2)nc2ccc(NC(=O)CCC(=O)NCCC(C)C)cc12` it is -10.6%. On to `Cc1ccc(C(c2nnnn2CS(=O)(=O)c2ccc(C)cc2)N2CCN(c3ncccn3)CC2)cc1` (configuration not stated), for which the inhibition is -41.2%. The value for `COc1ccc(N(C(=O)CCl)C(C(=O)NCCc2ccccc2)c2cccs2)cc1Cl` (configuration not stated) was 63.5%; that for `NC(=O)C1CCN(C(=O)c2ccc3nc(N4CCCCC4)sc3c2)CC1` was -2.5%. The value for `COc1ccc(C(CC(=O)c2ccccc2)CC(=O)c2ccccc2)cc1OC` was -7.4%; that for `Cc1ccc(S(=O)(=O)N2CCN(C(=O)c3sccc3-c3ccccc3)CC2)cc1` was -24.8%.

Consider `N#C/C(=C\N1CCN(Cc2ccc3c(c2)OCO3)CC1)c1nc2ccccc2s1`, for which the inhibition is 24.5%. Turning to `O=C1NCCc2c1[nH]c1c(Cl)ccc(Cl)c21`, the inhibition is 79.2% (active).

Regarding `Cc1[nH]c2ccccc2c1C(=O)CSC(=S)N1CCOCC1`, the inhibition was 3.9%. Consider `Cc1c(NC(=O)c2ccccc2)c(=O)n(-c2ccccc2)n1C`, for which the inhibition was -17.8%.

`C/C(=N\NC(=O)c1cc(C)nc2ccccc12)c1ccco1`: the inhibition was -18.1%.

Turning to `O=C(O)C1CCCN1c1ncccc1[N+](=O)[O-]` (configuration not stated), the inhibition is -20.8%. The figure for `C=C(C(=O)c1ccccc1)C(C)C(=C)C(=O)c1ccccc1` is 99% (active); for `CN(CCCC(=O)N1CCCC(C(N)=O)C1)S(=O)(=O)c1ccc(F)cc1` (configuration not stated) it is -19.1%. For `CCn1c(SCC(=O)N/N=C/c2ccccc2OCC(=O)O)nnc1-c1ccccc1`, the inhibition was -7.7%. The figure for `CCCCCc1c(C)c(C#N)c2nc3ccccc3n2c1-n1ccnc1C` is 15.8%; for `C=CCOn1c(=O)c(-c2ccc(F)cc2)[n+]([O-])c2ccccc21` it is 3.1%. For the compound `Cc1ccc(-n2[nH]c(C)c(C=NC34CN5CN(CN(C5)C3)C4)c2=O)cc1C`, the inhibition is 9.5%. `O=C(COC(=O)C1CC2C=CC1C2)Nc1cccc(S(=O)(=O)N2CCCCC2)c1` (configuration not stated): the inhibition was -18.1%. For the compound `CN1/C(=C/c2cccc[n+]2C)Sc2ccccc21`, the inhibition was -2.3%.

Regarding `Cc1cc(C)n(C(=O)/C(C#N)=N\Nc2ccccc2[N+](=O)[O-])n1`, the inhibition is -30.2%. On to `Cc1ccc(CNc2nc(Cl)c(C#N)s2)cc1`, for which the inhibition is 63.4% (active). The figure for `CCc1ccc(C(=O)COC(=O)C(CCSC)NC(=O)c2ccccc2)cc1` (configuration not stated) is 16.6%. Regarding `N#C/C(=C(/O)CCl)c1nc(-c2ccccc2)cs1`, the inhibition was -4.2%.

Consider `ClCc1cc2ccccc2nc1Cl`, for which the inhibition is -27%. The value for `CN1CCN(C(=O)c2ccc(CSc3ccc(Cl)cc3)cc2)CC1` was -13.5%. The figure for `COc1ccc(NC(=O)CSc2nnc(Cc3cccn3C)n2-c2ccc(OC)cc2)cc1` is 0.1%. The value for `CC(C)(C)OC(=O)CNC(=O)c1nc[nH]c1C(=O)NCc1ccc(CNC(=O)OC(C)(C)C)cc1` was -14.2%; that for `CCc1oc2ccccc2c1C(=O)c1cc(Br)c(O)c(Br)c1` was 87.3% (active). For `Cc1cc(C)cc(N(C(C)C(=O)NCCC2=CCCCC2)S(C)(=O)=O)c1` (configuration not stated), the inhibition was 15%.

For `COc1ccc(Oc2cnc3ccccc3n2)cc1`, the inhibition was 60.3% (active). In the case of `COc1ccc(-c2nc(C#N)c(N3CCN(c4cccc(Cl)c4)CC3)o2)cc1OC`, the inhibition was 5.2%.

`COCCN1CCN(C(=O)C2CCC(=O)N(Cc3ccccc3F)C2)CC1` (configuration not stated): the inhibition was -13.9%. As to `O=S(=O)(Nc1nc2ccccc2nc1Nc1cccc(S(=O)(=O)N2CCCCC2)c1)c1ccccc1`, the inhibition was 98.4% (active).

In the case of `O=C(Nc1cnc2ccccc2c1)c1ccncc1`, the inhibition was -21.5%. For the compound `Cc1ccc(OCC(O)CNC2CCCC2)c(C)c1` (configuration not stated), the inhibition is 0%.

Take `COC(Cn1c(-c2cccc(S(=O)(=O)N(C)C)c2)n[nH]c1=S)OC`: the inhibition is -34.1%.

For the compound `COc1ccc(C(=O)c2coc3ccc(O)c(CN4CCCCC4)c23)cc1`, the inhibition is 9.4%. The value for `COc1ccc(-c2c3c(cc(C)[n+]2[O-])oc2ccc(OC)cc23)cc1` was -20%; that for `COc1ccc(NC(=O)c2nnn(CC(=O)Nc3ccc4c(c3)OCO4)c2N)c(OC)c1` was -46.4%. As to `COc1cccc(CNC(=O)CCl)c1`, the inhibition is 73.9% (active).

For the compound `Cc1ccc(CN2C3=NCCCN3c3ccccc32)cc1`, the inhibition is -29.5%. Take `Cc1cc(C)nc(/N=C2/NC(=O)CS2)n1`: the inhibition was 11.8%. The figure for `Cc1cc(Sc2nnc(N)s2)c2ccccc2n1` is 53.2% (active); for `Cc1ccc(O)c(NC(=O)CSc2ccc(Cl)cc2)c1` it is 17%. In the case of `O=C(c1ccco1)N1CCN(c2ncnc3c2nnn3Cc2ccccc2Cl)CC1`, the inhibition was 11.1%. The value for `CCN1CCCC1CNC(=O)c1ccc(CS(=O)(=O)c2ccccc2C)o1` (configuration not stated) was 4.8%. As for `Cc1ccsc1/C=C/c1ccc2ccccc2n1`, the inhibition is 27.3%.

Take `O=C1[C@H]2[C@@H](c3ccc(F)cc3)N3C(=O)N(c4cccc(Br)c4)C(=O)[C@@]3(Cc3ccc(Cl)cc3)[C@H]2C(=O)N1C1CCCCC1`: the inhibition was -14.3%. The figure for `O=S(=O)(NC1CCCC1)c1ccc(Br)s1` is -14%; for `O=C(NCc1nc(-c2ccc(C(F)(F)F)cc2)no1)Nc1cc(Cl)cc(Cl)c1` it is 44.1% (active); for `Cc1ccc(/C=C2/SC(=S)N(CCC(=O)N3CCN(c4ccccc4)CC3)C2=O)cc1` it is 5.7%. On to `COc1cccc(OC)c1C(=O)Nc1cc(C)nn1-c1nc2ccccc2[nH]1`, for which the inhibition is -24.9%. The figure for `COc1ccc(/C=C/C(=O)c2ccc[nH]2)c(OC)c1OC` is -21.2%; for `c1ccc2c(c1)oc1c(NCc3ccc4c(c3)OCO4)ncnc12` it is 66.2% (active). Take `O=C(Nc1nc(-c2nc3ccccc3s2)cs1)c1ccc(S(=O)(=O)N2CCOCC2)cc1`: the inhibition was 47.5%.

Consider `COc1ccccc1C(=O)NC1CC2CCC(C1)N2Cc1ccccc1` (configuration not stated), for which the inhibition was -9.7%. For the compound `CC(C)(C)c1nc(CN2CCCCC2)cc(CN2CCCCC2)c1O`, the inhibition was -2.5%. The value for `Cc1nc2ccc(S(=O)(=O)NCC(=O)N3CCN(c4ccccn4)CC3)cc2s1` was 8.2%.

As to `C#CC(=O)N(c1ccc(OC)cc1OC)C(C(=O)NC1CCCC1)c1cccs1` (configuration not stated), the inhibition is 74.7% (active). Take `Cc1ccc(C)c(-n2nnnc2SCC(=O)Nc2c(C)n(C)n(-c3ccccc3)c2=O)c1`: the inhibition is -6.2%. The figure for `COc1ccc(/C(C)=N/OC/C(O)=C(\C#N)c2nc3ccccc3[nH]2)cc1OC` is 5.6%; for `CN1C2=CC=CC=CC2=[N+](C)C12C([N+](=O)[O-])=CC(=[N+]([O-])[O-])C=C2[N+](=O)[O-]` (configuration not stated) it is 57.4% (active). As for `COC(=O)c1ccc2nc(NC(=O)C(C)(C)C)sc2c1`, the inhibition was 35.8%. With `Cc1ccc(C(=O)CSc2nnc3c4ccccc4nc(Cc4ccccc4)n23)cc1`, the inhibition was -10.1%. The value for `CC1CN(C(=O)COC(=O)c2cc(Cl)ccc2[N+](=O)[O-])CC(C)O1` (configuration not stated) was -25.3%; that for `O=C1CC(c2ccc(F)cc2)C2=C(CCCC2=O)N1` (configuration not stated) was -5.5%; that for `CCn1c(C)nc2cc(NC(=O)Nc3cccc(C(C)=O)c3)ccc21` was 27.9% (active). The figure for `O=[N+]([O-])c1ccc(Sc2cccc[n+]2[O-])c2nonc12` is 106% (active); for `Cc1ccc(Nc2n[nH]c(C)c2[N+](=O)[O-])cc1` it is -38.4%. The figure for `COc1ccc(CNc2cccc3[nH]c(C(F)(F)F)nc23)cc1` is 6%. As for `CCCCCNC(=O)c1c[nH]c2ccc(S(=O)(=O)N3CCC4(CC3)OCCO4)cc2c1=O`, the inhibition was -39.2%. The value for `Cc1cccc(-n2cc(-c3ccccc3)c3c(NN4CCOCC4)ncnc32)c1` was -8.1%. The value for `CC(C)C1Nc2ccc(C(=O)NC3CCCCC3)cc2NC1=O` (configuration not stated) was -43.7%. Turning to `O=C(N/N=C/c1c(F)cccc1Cl)C1CC1`, the inhibition is -15.7%. `Cc1cccc(C(=O)Nc2ccc(C(=O)Nc3ccc(O)cc3)cc2)c1`: the inhibition was -22.1%. The value for `Cc1ccccc1C(CC(=O)c1cccs1)C(C#N)C#N` (configuration not stated) was 85.2% (active). As for `Cc1cccc(OCC(=O)NNC(=O)CSc2ncc(C#N)c(N)n2)c1`, the inhibition was 98.2% (active). The value for `Nn1cc(-c2ccccc2)nc1SCC(=O)NCC1CCCO1` (configuration not stated) was -25.8%. Take `CC(=O)c1ccc(N2CCN(C(=O)CN(C)S(=O)(=O)c3cnc[nH]3)CC2)cc1`: the inhibition is -22.7%. The value for `C/C(=N\NC(=O)c1ccc(COc2ccccc2)cc1)c1ccncc1` was -26.5%; that for `COc1cc(CNc2ccc(C(=O)O)cc2)cc(Br)c1OCC(=O)NC(C)(C)C` was -27.4%; that for `COc1ccc(OC)c(N/C=C/C(=O)c2ccccc2)c1` was 62.5% (active).

Consider `Cc1cc(Cl)ccc1NC(=S)N1CCN(Cc2ccccc2)CC1`, for which the inhibition was -13.4%. The figure for `COc1ccc(CC(=O)Nc2ccccc2NC(=O)Cc2ccc(OC)cc2)cc1` is -7.4%; for `O=C(c1ccc(S(=O)(=O)Cc2ccccc2F)c([N+](=O)[O-])c1)N1CCCCCC1` it is 1%.

For the origin of these results see PubChem BioAssay AID1578 (Sanford-Burnham Center for Chemical Genomics, 2009).
